Here are results for 26 compounds from ChEMBL document CHEMBL1157539, “Thousands of chemical starting points for antimalarial lead identification” (Nature, 2010).

The test system of the test is Plasmodium falciparum. The test can be described thus: GSK_TCMDC: Inhibition of Plasmodium falciparum Dd2 in whole red blood cells, using parasite LDH activity as an index of growth. Test compounds present at 2uM. It counts as functional.
For orientation: Inhibition means the change of the read-out against control, counted positive when it falls. High values mean a strong effect, low ones a weak effect. `Cc1ccccc1C1CCN(c2ncc(C(=O)Nc3ccccc3)cc2Cl)CC1.O=C(O)C(F)(F)F` gave an Inhibition of 83%.
The value for `Cc1ccc(NCC(=O)Nc2ccc(F)c(Cl)c2)cc1S(=O)(=O)N1CCOCC1` was 97%; that for `CO/C(=C\C=C\c1cc2cc(Cl)c(Cl)cc2[nH]1)C(=O)NCCCN1CCN(c2cccc(Cl)c2)CC1` was 77%.
The value for `CCN1CCC(N(Cc2ccc(-c3ccc(C(F)(F)F)cc3)cc2)C(=O)Cn2c(CCc3cccc(F)c3F)cc(=O)c3ccccc32)C1.O=C(O)C(O)C(O)C(=O)O` (stereo unspecified) was 84%; that for `Cn1cncc1-c1ccc2c(-c3ccsc3)cnc(N)c2c1` was 72%.
The value for `CC1CCN(c2nc(C(=O)Nc3cccc4c3CCCC4)c(C(C)C)s2)CC1.O=C(O)C(F)(F)F` was 49%; that for `COc1ccc(NS(=O)(=O)c2cc(NC(=O)Cn3ccccc3=O)ccc2N2CCCCC2)cc1` was 83%.
As to `Cl.Clc1ccc(OCc2ccccc2)c(Cc2ccc(-c3nc4cnccc4[nH]3)o2)c1`, the Inhibition is reported as 6%.
For the compound `O=C(Nc1cc(C(F)(F)F)cc(C(F)(F)F)c1)N1CCC(CCN2CCC(c3c[nH]c4ccccc34)CC2)CC1`, the Inhibition is 16%.
The value for `COc1cc(/C=C/C(=O)NCC(CCNc2cc(=O)c3ccccc3[nH]2)NCc2cc(Br)cc(Br)c2)cc(OC)c1` (stereo unspecified) was 28%.
Next, `Cc1ccc(O)cc1Nc1ccnc2cc(-c3ccncc3)ccc12.Cl`: 84%.
For `COc1ccc(CCN(Cc2cccs2)C(=O)c2cc3sccc3n2C)cc1OC`, the Inhibition is given as 97%.
In the case of `CC(C)COc1ccc(Cl)cc1Nc1nc(-c2nc3ccccc3[nH]2)cs1.Cl`, the Inhibition is 29%.
As for `Cc1cc(N/N=C/c2ccccc2[N+](=O)[O-])c2cc(F)ccc2n1`, the Inhibition is on record as 100%.
Next, `O=C(O)C(F)(F)F.Oc1ccc(-c2nc3c(N4CCN(Cc5ccccc5)CC4)cccc3n2C2CCNCC2)cc1`: 7%; `COc1ccccc1NC(=O)Nc1cccc(-c2cccc(-c3nc4cc(C(F)(F)F)ccc4[nH]3)c2)c1`: 97%.
Next, `CCN1CCN(c2cc(C)c3cc(NC(=O)c4ccc([N+](=O)[O-])c(C)c4)ccc3n2)CC1`: 39%; `Cc1noc(C)c1-c1ccc2c(Nc3cccc4c3-c3ccccc3C4=O)c(C(=O)NCc3ccccc3I)cnc2c1`: 99%.
The value for `COC(=O)c1c(C#N)c(OC)cc(O)c1CSC[C@H](Nc1nc(-c2ccc([N+](=O)[O-])cc2)cs1)C(=O)NCCN1CCCCC1` was 88%.
For `FC(F)(F)c1ccc2[nH]c(-c3ccc(-c4cccc(CN5CCC(CCN6CCCCC6)CC5)c4)cc3)nc2c1.O=C(O)C(F)(F)F`, the Inhibition is listed as 96%.
The value for `COc1ccccc1CCNc1nc(C)cc(N[C@@H](Cc2ccccc2)C(=O)NCCCOC(C)C)n1.O=C(O)C(F)(F)F` was 32%; that for `Cc1ccc(CN2CCC(Oc3cccc(NC(=O)c4ccc(C(F)(F)F)cc4)c3)CC2)cc1.O=C(O)C(F)(F)F` was 15%.
The value for `CCN(CC)CCN(Cc1ccc(-c2ccc(C(F)(F)F)cc2)nc1)C(=O)Cn1cc(Cc2cnn(C)c2)c(=O)n2nc(-c3ccccc3)cc12.O=C(O)C(O)C(O)C(=O)O` was 95%.
The value for `CC(C)c1cc2c(ccc3nc(N)nc(N)c32)[nH]1` was 4%; that for `Cc1cc(Nc2nc(Nc3cccc(Cl)c3)nc3ccccc23)n[nH]1` was 95%; that for `Cc1cc(CNC(c2ccccc2)C2CCC2)cc(C)c1O` (stereo unspecified) was 48%.
